TDP1 cell CPT: growth inhibition of DT40 Tdp1-/-;hTDP1 cells with camptothecin (screen for TDP1 inhibitors). chicken DT40 Tdp1-/-;hTDP1 cells + 20 nM CPT, ATP luminescence, 48 h. Potency, µM (top dose mostly 46.2 µM), for the others: top-dose activity change, negative = growth inhibition, hits mostly inhibitors. 420,000 tested, 12% active; also: potency is read from the fitted curve at half-maximal effect; nearly all actives have a fitted effect of over 55% in size
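Chicken DT40 Tdp1-/- cells stably complemented with human TDP1 were seeded at 400 cells/well in medium containing 20 nM camptothecin, exposed to pin-transferred compounds, and grown at 37 °C for at least 48 hr. Viability was read as ATP luminescence.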
ELG1 repair inh: blocks ELG1-dependent DNA repair in HEK293T cells | HEK293T ELG1-luciferase reporter, luminescence, 16 h; DNA damage induced by 5-fluorouridine | 330,000 tested, 2.3% active | Potency, µM (titrated, usually from 46.1 µM), for the others: top-dose activity change, negative = inhibition, usual class: inhibitors; also: potency is read from the fitted curve at half-maximal effect; nearly all actives have a fitted effect of over 55% in size
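Luminescence from the luciferase reporter, measured 30 min after ONE-Glo reagent at room temperature, was the read-out. Beforehand, 2,000 cells per well were exposed for 16 hr at 37 °C to 5-fluorouridine together with compound or vehicle.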
Giardia kill: Giardia lamblia killing | Giardia lamblia trophozoite viability | activity change, % at 7.66 µM, hits read low | 340,000 tested, 0.15% active | AID 540267; in the data active = activity change below about -80%; inconclusive = between about -30% and that limit;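 also: parasites exposed to compound for two days anaerobically before the ATP read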
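Viability, read as ATP luminescence: trophozoites at 100 cells/well, compound added, 48 hrs anaerobic at 37 deg C, then 15-30 min room-temperature development before reading.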
IL1B secr inh: inflammasome signaling inhibition, IL-1 beta readout. THP-1 LPS/ATP IL-1B secretion, AlphaLISA, 16 h; hits give low values. activity change, % at 57.5 µM. 360,000 tested, 4.7% active; in the data active = activity change below about -50%; inconclusive = mostly about -30% to -49%
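Secreted IL-1B measured by AlphaLISA bead assay after 16 h compound exposure of THP-1 cells; compounds (final up to 57.5 uM) added 1 h before LPS (250 ng/mL) and ATP (1.25 mM) stimulation; lower signal means less secretion.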
TDP1 inh: blocks human tyrosyl-DNA phosphodiesterase 1; Q9NUW8; recombinant TDP1, AlphaScreen DNA substrate cleavage; Potency, µM (series often up to 130 µM), without a hit: top-dose activity change, negative = inhibition, most hits filed as inhibitors; 350,000 tested, 0.28% active; also: potency is read from the fitted curve at half-maximal effect; nearly all actives have a fitted effect of over 40% in size
Target sequence (Q9NUW8 whole entry, looked up): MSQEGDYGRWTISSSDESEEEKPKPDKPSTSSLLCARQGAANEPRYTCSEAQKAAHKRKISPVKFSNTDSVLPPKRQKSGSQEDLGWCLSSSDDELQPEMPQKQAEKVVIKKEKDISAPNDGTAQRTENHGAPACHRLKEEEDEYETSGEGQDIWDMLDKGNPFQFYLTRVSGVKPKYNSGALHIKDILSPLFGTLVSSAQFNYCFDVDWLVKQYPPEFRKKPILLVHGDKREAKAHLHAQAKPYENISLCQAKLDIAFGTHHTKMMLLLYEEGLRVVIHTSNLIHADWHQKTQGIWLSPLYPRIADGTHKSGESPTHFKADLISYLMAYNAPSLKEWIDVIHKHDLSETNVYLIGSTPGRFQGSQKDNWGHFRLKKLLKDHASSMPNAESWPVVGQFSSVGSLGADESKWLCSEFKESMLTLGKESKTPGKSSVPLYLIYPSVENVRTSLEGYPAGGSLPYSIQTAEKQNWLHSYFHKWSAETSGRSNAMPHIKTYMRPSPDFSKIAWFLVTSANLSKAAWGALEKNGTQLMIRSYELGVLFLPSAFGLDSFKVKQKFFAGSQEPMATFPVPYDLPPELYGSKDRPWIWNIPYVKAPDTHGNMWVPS
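Enzyme-compound mixtures sat 15 min at room temperature, followed by a 5 min reaction with 15 nM final substrate and 10 min with AlphaScreen beads. Recombinant human Tdp1 was used at 1 nM final.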
TDP1 cell noCPT: qHTS for Inhibitors of human tyrosyl-DNA phosphodiesterase 1 (TDP1): qHTS in cells in absence of CPT; DT40 Tdp1-/- hTDP1 cells, no CPT, ATP luminescence, 48 h; Potency, µM (doses to about 46.2 µM), without a hit: top-dose activity change, negative = growth inhibition, actives largely listed as inhibitors; 420,000 tested, 15% active; AID 686978, 2013; also: potency is read from the fitted curve at half-maximal effect; nearly all actives have a fitted effect of over 55% in size
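DT40 Tdp1-/-;hTDP1 cells, no CPT (DMSO vehicle only), 400 cells/well; compounds pin-transferred; ≥48 hr, 37 °C; CellTiter-Glo 30 min RT dark, luminescence read.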
* marks the source's active call; other numbers are inactive results; ? = inconclusive; · = not tested or not shown. Rows were chosen to be rich in hits. Some 19% of all compounds tested hit in one or more screens of this group. Unless noted, calls follow the shape of the dose curve; as a rule, active = well fitted curve in the direction sought with a large enough effect; inconclusive = small, poorly fitted or top-dose-only effect, or another doubt; inactive = no such curve, though single readings can be large; an effect the other way counts as inactive or inconclusive. % is scaled to controls: 0 for no effect and ±100 for the full control effect.

SMILES | TDP1 cell CPT | ELG1 repair inh | Giardia kill | IL1B secr inh | TDP1 inh | TDP1 cell noCPT
CCOc1ccc(NC(=O)Cc2ccc(-n3c(C)nc4cccnc43)cc2)cc1 | ? | · | · | · | 2.8% | ?
CCC1CCCCN1S(=O)(=O)c1ccc(C(=O)Nc2sc3c(c2C(=O)NC)CCC3)cc1 (centres undefined) | 20.6µM* | · | · | · | 3.3% | 16.4µM*
COc1cccc2oc3cc(C#Cc4ccccn4)ccc3c(=O)c12 | ? | ? | -8.8 | -55.0* | · | ?
CCNC(=O)C1CCCN(C(=O)c2ccccc2OC(F)(F)F)CC1 (centres undefined) | -4.3% | · | · | 16.6 | · | 0.3%
CCN(CC)S(=O)(=O)c1cccc(C(=O)Nc2ccccc2C(=O)Nc2ccc(Cl)cc2)c1 | ? | · | · | · | -4.7% | 18.4µM*
CCOc1ccc(C(=O)NCc2ccc3c(c2)CCN3C(=O)c2ccccc2)cc1 | 13µM* | · | · | · | 7.4% | 16.4µM*
C=CC[C@H]1CC(C)=C[C@H](CC=C)N1 | 13.2% | 17.4% | -1.5 | 14.0 | 2.6% | 0.8%
CC1CC(C)CN(c2nc3c(c(=O)n(C)c(=O)n3C)n2CCSc2ncccn2)C1 (centres undefined) | ? | -2.5% | -14.0 | 15.5 | 1.2% | ?
COCOc1ccc(/C=C/C(=O)c2c(O)cc(OCOC)cc2OCOC)cc1 | ? | · | -8.8 | ? | · | ?
O=C(CN1CCN(Cc2cccc(Cl)c2)C1=O)NCc1cccs1 | -5.0% | 2.3% | -10.4 | -20.2 | 2.5% | -19.3%
Cn1cc(-c2nc3cncnc3n(CCN)c2=O)c2ccccc21 | 23.1µM* | · | · | · | · | 16.4µM*
COc1cc2c(cc1OC)C(c1ccccc1F)NCC2 (centres undefined) | -13.2% | -3.3% | -16.7 | -5.4 | · | ?
CCc1ccc(C(=O)C(C)OC(=O)c2cccc(S(=O)(=O)N3CCOCC3)c2)cc1 (centres undefined) | -0.7% | ? | -24.5 | 8.1 | -2.9% | -25.8%
O=C(CSc1nc(-c2cccs2)cc(C(F)(F)F)n1)Nc1ccccc1Cl | ? | · | · | · | 5.3% | 18.4µM*
COc1cc2[nH]c(=O)n(CCCCCC(=O)N3CC=C(c4ccccc4)CC3)c(=O)c2cc1OC | 25.9µM* | 8.2µM* | 8.8 | -73.1* | 7.9% | 16.4µM*
C(=C\c1ccccc1)/CN1CCN(C(c2nnnn2C2CCCCC2)C2CC2)CC1 (centres undefined) | ? | · | · | -5.4 | · | 16.4µM*
Cc1ccc(NC(=O)C2SC(=Nc3ccccc3)C(C(=O)Nc3ccc(Cl)cc3)=C2N)cc1 (centres undefined) | 6.51µM* | ? | 8.8 | -15.6 | 2.6% | 18.4µM*
O=C(NCC1CCCO1)c1ccc[nH]1 (centres undefined) | 2.8% | 9.8% | -3.9 | 0.9 | · | 5.9%
O=C(Cc1ccc(Cl)cc1)Nc1ccc(-c2cc3ccccc3oc2=O)c(Cl)c1 | 5.17µM* | ? | 12.1 | 23.2 | 8.1% | 2.91µM*
CC(C)CNC(=O)COC(=O)c1cc(S(=O)(=O)N2CCCCC2)ccc1N1CCOCC1 | -7.7% | -17.0% | -14.9 | -14.9 | 6.2% | -16.1%
NCCNC(=O)Cn1c(=O)c2c3c(sc2n(Cc2ccccc2)c1=O)CCCC3 | 20.6µM* | -0.1% | -15.8 | -77.6* | · | 23.1µM*
CCOc1ccccc1C(=O)Oc1cc(C)[nH]c(=O)c1[N+](=O)[O-] | 5.5% | 4.3% | -7.2 | 8.8 | · | -7.2%
CC(C)(C)OC(=O)NCc1ccc(NC(=O)c2nc[nH]c2C(=O)N[C@@H](Cc2ccccc2)C(=O)OCc2ccccc2)cc1 | ? | ? | -1.9 | -64.5* | 11.2% | ?
CC1(C(=O)NS(=O)(=O)C2CC2)CCN(C(=O)c2ccccc2C(F)(F)F)C1 (centres undefined) | -19.6% | · | · | 10.7 | · | -0.8%
O=C(NCc1nc2ccccc2n1Cc1ccccc1Cl)c1ccccc1 | ? | · | · | · | 5.1% | ?

Assay outcomes from PubChem.
